This is an account of results in PubChem BioAssay (EPA / NIEHS).

Each structure is given as a SMILES string. Values joined by “and” are separate entries in the source; they are usually repeats but may differ in a detail not shown here. Equal values may be shown once. Inconclusive results are not listed. Active and inactive are the calls of the source. Rule for the calls: active = hit-call score of the fitted dose curve at least 0.9, where 1 is the maximum; inconclusive = response in the unintended direction; inactive = score below 0.9.

For experiment [1], the target named is human Beta-secretase (BACE), BACE1 (gene 23621) (UniProt P56817). Briefly: NVS_ENZ_hBACE: NovaScreen (NVS) Enzymatic Assay for human Beta-secretase (BACE) (AID 2283140).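 Note: hits are inhibitors that reduce fluorescent substrate signal versus DMSO.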 In short, it runs like this: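 SF9-expressed enzyme, cell-free; fluorescent substrate readout after 1 h. Screened at 25 uM single concentration, duplicate; hits retested in concentration series. Activity relative to DMSO baseline, loss-of-signal.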

Experiment [2] has as its target human AKT serine/threonine Kinase 1 (AKT1), AKT1 (gene 207) (UniProt P31749). Briefly: NVS_ENZ_hAKT1: NovaScreen (NVS) Enzymatic Assay for human AKT serine/threonine Kinase 1 (AKT1) (AID 2283138). In short, it runs like this: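 Fluorescence and mobility-shift readout of kinase activity, taken 1 h post-dosing in a cell-free format with recombinant protein. Primary screen at 25 uM in duplicate; hits (e.g. 30% inhibition) retested in concentration series topping at 50 uM.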

The target of experiment [3] is human AKT serine/threonine Kinase 2 (AKT2), AKT2 (gene 208) (UniProt P31751). Briefly: NVS_ENZ_hAKT2: NovaScreen (NVS) Enzymatic Assay for human AKT serine/threonine Kinase 2 (AKT2) (AID 2283141). In short, it runs like this:
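Cell-free fluorescence/electrophoretic mobility shift readout of recombinant human AKT2 activity, 1 h after chemical dosing. Duplicate primary screen at 25 uM, then singleton concentration-response up to 50 uM; loss of signal versus DMSO baseline.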

Experiment [4] concerns the target human Caspase 10 (CASP10), CASP10 (gene 843) (UniProt Q92851). Briefly: NVS_ENZ_hCASP10: NovaScreen (NVS) Enzymatic Assay for human Caspase 10 (CASP10) (AID 2283133). In short, it runs like this:
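Fluorescence-intensity enzyme read-out of E. coli-expressed CASP10 activity, 1 h after compound. Single-point duplicates at 25 uM preceded concentration-response testing (top 50 uM) of hits; inhibition expressed as signal loss versus DMSO.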

The target in experiment [5] is human Caspase 5 (CASP5), CASP5 (gene 838) (UniProt P51878). The experiment can be described thus: NVS_ENZ_hCASP5: NovaScreen (NVS) Enzymatic Assay for human Caspase 5 (CASP5) (AID 2283137). In short, it runs like this: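 Fluorescent substrate readout of CASP5 activity (loss-of-signal), measured 2 h post-dose. Protein expressed in E. coli. Primary screen duplicate at 25 uM; actives meeting threshold (e.g., 30% inhibition) rerun singleton, max 50 uM.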

Experiment [6] deals with human Dual Specificity Protein Phosphatase 3 (DUSP3), DUSP3 (gene 1845) (UniProt P51452). Briefly: NVS_ENZ_hDUSP3: NovaScreen (NVS) Enzymatic Assay for human Dual Specificity Protein Phosphatase 3 (DUSP3) (AID 2283152). In short, it runs like this: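 Cell-free fluorescence-intensity enzyme activity assay with recombinant protein and substrate; loss of signal fitted relative to DMSO baseline. Primary screen in duplicate at 25 uM, actives then run in concentration series; measured 0 h after dosing.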

Experiment [7] has as its target human Elastase, ELANE (gene 1991) (UniProt P08246). Briefly: NVS_ENZ_hElastase: NovaScreen (NVS) Enzymatic Assay for human Elastase (AID 2283153). In short, it runs like this: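 Concentration-response to 50 uM max, run singly for chemicals passing a threshold (e.g., 30% inhibition) in a duplicate 25 uM single-point screen. Neutrophil-derived human elastase, absorbance read-out of enzyme activity at 1.5 h; DMSO baseline.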

The target in experiment [8] is rat CYP2C12, Cyp2c12 (gene 25011) (UniProt P11510). Briefly: NVS_ADME_rCYP2C12: NovaScreen (NVS) CYP450-related Enzyme Activity (ADME) Assay for rat CYP2C12 (AID 2283119). In short, it runs like this:
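Fluorescent-substrate turnover by recombinant rat CYP2C12, measured at 0.5 h, normalized to acetonitrile vehicle. Chemicals screened first at a single 10 uM concentration in duplicate, with concentration series for actives.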

Experiment [9] deals with rat CYP2C6, gene 293989. The experiment can be described thus: NVS_ADME_rCYP2C6: NovaScreen (NVS) CYP450-related Enzyme Activity (ADME) Assay for rat CYP2C6 (AID 2283120). In short, it runs like this: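 Compounds first tested in duplicate at 10 uM, hits (e.g. 30% inhibition) re-run in singleton dose series to a 20 uM top concentration. Enzyme activity of recombinant rat CYP2C6 measured via fluorescent substrate turnover after 1 h; acetonitrile baseline.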

Experiment [10] deals with rat CYP2C13, Cyp2c13 (gene 171521) (UniProt P20814). The experiment can be described thus: NVS_ADME_rCYP2C13: NovaScreen (NVS) CYP450-related Enzyme Activity (ADME) Assay for rat CYP2C13 (AID 2283121). In short, it runs like this: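 Inhibition is read as decreased fluorescent product formation, referenced to acetonitrile vehicle. Cell-free recombinant rat Cyp2c13 reaction ran 0.75 hour; compounds first at 10 uM in duplicate, then concentration series for actives.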

The test system of experiment [11] is rat CYP3A1, gene 25642. Briefly: NVS_ADME_rCYP3A1: NovaScreen (NVS) CYP450-related Enzyme Activity (ADME) Assay for rat CYP3A1 (AID 2283126). In short, it runs like this:
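Compounds went first at 10 uM duplicate, then to series with 20 uM maximum. Fluorescence from substrate turnover by the recombinant enzyme was measured 0.5 h post-dosing, inhibition scored against acetonitrile vehicle.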

Experiment [12] addresses rat CYP3A2, Cyp3a2 (gene 266682) (UniProt P05183). Briefly: NVS_ADME_rCYP3A2: NovaScreen (NVS) CYP450-related Enzyme Activity (ADME) Assay for rat CYP3A2 (AID 2283128). In short, it runs like this: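 Fluorescence readout of extracted rat CYP3A2 activity 0.5 h post-dose, acetonitrile as negative control. Single-point testing in duplicate at 10 uM, followed by concentration series to a 20 uM maximum for actives.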

Experiment [13] concerns the target human Aurora Kinase A - serine/threonine-protein Kinase 6 (AurA), AURKA (gene 6790) (UniProt O14965). Briefly: NVS_ENZ_hAurA: NovaScreen (NVS) Enzymatic Assay for human Aurora Kinase A - serine/threonine-protein Kinase 6 (AurA) (AID 2283142). In short, it runs like this:
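Recombinant human AurA activity read by fluorescence after mobility-shift separation of product from substrate; 1 hour incubation. Chemicals first run in duplicate at 25 uM, then concentration series to 50 uM if over threshold; fitted relative to DMSO.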

Experiment [14] has as its target human Colony Stimulating Factor 1 Receptor (CSF1R), CSF1R (gene 1436) (UniProt P07333). The experiment can be described thus: NVS_ENZ_hCSF1R: NovaScreen (NVS) Enzymatic Assay for human Colony Stimulating Factor 1 Receptor (CSF1R) (AID 2283150). In short, it runs like this: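 Compounds screened in duplicate at 25 uM, then concentration-response (top 50 uM) for those passing threshold such as 30% inhibition; recombinant CSF1R activity measured 1 h post-dosing via fluorescent substrate/product mobility-shift separation, loss of signal versus DMSO.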

For experiment [15], the target named is human Casein Kinase 1-delta (CK1D), CSNK1D (gene 1453) (UniProt P48730). The experiment can be described thus: NVS_ENZ_hCK1D: NovaScreen (NVS) Enzymatic Assay for human Casein Kinase 1-delta (CK1D) (AID 2283148). In short, it runs like this: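 Recombinant human CK1-delta, cell-free; fluorescent substrate with electrophoretic mobility-shift separation of product, read 1 h after dosing. Single 25 uM duplicate screen, then concentration-response up to 50 uM; loss of signal vs DMSO.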

human Elastase, ELANE (gene 1991), sequence (P08246 whole entry, looked up): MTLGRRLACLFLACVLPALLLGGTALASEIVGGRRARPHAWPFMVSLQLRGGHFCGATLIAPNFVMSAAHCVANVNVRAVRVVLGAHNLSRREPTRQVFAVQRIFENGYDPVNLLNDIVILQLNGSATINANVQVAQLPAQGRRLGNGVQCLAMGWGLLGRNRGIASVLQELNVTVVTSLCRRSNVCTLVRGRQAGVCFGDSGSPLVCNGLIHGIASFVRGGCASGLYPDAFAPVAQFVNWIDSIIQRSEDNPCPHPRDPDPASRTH
human Beta-secretase (BACE), BACE1 (gene 23621), sequence (P56817 whole entry, looked up): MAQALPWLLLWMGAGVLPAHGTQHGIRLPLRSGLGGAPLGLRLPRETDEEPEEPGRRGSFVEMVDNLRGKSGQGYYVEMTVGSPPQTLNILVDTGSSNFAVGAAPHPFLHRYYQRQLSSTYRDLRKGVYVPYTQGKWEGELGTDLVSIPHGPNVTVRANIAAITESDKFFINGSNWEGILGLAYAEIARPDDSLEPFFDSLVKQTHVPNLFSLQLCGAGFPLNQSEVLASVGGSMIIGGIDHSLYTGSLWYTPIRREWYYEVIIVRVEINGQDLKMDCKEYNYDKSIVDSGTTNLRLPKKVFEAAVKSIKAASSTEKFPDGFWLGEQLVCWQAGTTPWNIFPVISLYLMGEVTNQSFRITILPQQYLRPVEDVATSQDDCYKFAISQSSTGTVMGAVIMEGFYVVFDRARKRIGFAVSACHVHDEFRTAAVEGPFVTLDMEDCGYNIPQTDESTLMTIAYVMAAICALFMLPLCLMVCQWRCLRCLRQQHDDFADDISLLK
rat CYP3A2, Cyp3a2 (gene 266682), sequence (P05183 whole entry, looked up): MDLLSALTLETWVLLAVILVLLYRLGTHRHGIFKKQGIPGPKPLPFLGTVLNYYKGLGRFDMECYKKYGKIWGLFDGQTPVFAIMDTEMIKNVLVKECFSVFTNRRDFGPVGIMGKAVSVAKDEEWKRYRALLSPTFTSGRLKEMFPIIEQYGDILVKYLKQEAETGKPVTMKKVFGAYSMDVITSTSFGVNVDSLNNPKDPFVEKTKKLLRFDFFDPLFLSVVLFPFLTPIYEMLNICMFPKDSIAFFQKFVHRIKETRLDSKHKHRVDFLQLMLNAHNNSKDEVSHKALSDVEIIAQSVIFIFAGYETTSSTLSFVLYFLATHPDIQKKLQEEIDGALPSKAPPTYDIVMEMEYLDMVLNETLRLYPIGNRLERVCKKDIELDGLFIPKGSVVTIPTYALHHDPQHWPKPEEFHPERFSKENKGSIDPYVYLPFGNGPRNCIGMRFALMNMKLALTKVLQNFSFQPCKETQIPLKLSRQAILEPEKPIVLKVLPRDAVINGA
human Dual Specificity Protein Phosphatase 3 (DUSP3), DUSP3 (gene 1845), sequence (P51452 whole entry, looked up): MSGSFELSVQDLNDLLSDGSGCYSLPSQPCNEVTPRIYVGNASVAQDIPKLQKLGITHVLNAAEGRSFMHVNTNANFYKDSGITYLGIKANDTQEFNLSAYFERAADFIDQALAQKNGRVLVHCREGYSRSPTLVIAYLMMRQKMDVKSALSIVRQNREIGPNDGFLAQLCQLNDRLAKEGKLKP
human Caspase 5 (CASP5), CASP5 (gene 838), sequence (P51878 whole entry, looked up): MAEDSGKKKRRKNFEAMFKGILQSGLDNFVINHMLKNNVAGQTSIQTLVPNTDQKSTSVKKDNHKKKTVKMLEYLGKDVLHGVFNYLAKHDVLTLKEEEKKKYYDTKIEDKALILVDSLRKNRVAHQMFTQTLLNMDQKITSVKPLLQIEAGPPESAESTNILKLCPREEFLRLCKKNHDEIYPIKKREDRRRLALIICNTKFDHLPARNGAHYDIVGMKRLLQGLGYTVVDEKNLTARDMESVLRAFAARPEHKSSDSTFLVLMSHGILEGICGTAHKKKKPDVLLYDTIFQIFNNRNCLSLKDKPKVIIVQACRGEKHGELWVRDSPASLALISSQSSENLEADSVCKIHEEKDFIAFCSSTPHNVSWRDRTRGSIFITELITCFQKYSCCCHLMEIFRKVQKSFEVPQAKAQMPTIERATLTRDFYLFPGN
human AKT serine/threonine Kinase 1 (AKT1), AKT1 (gene 207), sequence (P31749 whole entry, looked up): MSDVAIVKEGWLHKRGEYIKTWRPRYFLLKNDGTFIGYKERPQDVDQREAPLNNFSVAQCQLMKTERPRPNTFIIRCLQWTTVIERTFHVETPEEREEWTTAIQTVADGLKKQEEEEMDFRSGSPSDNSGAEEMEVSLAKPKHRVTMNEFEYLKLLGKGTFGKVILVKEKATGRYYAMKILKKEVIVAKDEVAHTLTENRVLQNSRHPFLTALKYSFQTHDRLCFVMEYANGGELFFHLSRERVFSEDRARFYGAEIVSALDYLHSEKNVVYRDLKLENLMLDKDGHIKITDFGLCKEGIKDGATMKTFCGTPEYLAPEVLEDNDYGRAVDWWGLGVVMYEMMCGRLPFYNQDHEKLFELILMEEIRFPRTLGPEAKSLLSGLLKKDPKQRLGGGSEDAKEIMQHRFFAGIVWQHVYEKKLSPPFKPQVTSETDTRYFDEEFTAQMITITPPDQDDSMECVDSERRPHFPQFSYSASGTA
human Colony Stimulating Factor 1 Receptor (CSF1R), CSF1R (gene 1436), sequence (P07333 whole entry, looked up): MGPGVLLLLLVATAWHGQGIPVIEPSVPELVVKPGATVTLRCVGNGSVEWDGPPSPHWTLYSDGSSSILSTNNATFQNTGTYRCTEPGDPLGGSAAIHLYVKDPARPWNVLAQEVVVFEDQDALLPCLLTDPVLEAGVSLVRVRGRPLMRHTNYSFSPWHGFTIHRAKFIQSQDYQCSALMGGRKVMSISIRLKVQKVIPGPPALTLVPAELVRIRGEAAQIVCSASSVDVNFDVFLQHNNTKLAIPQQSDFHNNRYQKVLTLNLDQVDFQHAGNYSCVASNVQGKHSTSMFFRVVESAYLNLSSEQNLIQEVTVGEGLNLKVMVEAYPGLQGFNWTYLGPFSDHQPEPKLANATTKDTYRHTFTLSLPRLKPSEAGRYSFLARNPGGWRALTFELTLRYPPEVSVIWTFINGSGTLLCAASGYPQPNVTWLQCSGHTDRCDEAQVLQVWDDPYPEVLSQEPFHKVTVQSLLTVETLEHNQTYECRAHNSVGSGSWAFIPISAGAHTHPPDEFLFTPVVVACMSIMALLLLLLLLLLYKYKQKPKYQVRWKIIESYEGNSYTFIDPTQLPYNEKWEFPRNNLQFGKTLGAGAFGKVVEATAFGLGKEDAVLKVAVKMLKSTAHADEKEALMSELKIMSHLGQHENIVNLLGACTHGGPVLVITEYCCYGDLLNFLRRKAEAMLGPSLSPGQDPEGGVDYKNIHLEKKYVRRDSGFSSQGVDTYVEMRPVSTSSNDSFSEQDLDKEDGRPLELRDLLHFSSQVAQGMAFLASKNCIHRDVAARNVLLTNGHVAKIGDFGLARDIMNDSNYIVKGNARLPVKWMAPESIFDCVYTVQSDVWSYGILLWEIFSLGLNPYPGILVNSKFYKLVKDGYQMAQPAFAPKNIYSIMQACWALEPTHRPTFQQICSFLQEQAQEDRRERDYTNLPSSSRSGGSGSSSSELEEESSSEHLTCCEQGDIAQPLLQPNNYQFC
rat CYP2C13, Cyp2c13 (gene 171521), sequence (P20814 whole entry, looked up): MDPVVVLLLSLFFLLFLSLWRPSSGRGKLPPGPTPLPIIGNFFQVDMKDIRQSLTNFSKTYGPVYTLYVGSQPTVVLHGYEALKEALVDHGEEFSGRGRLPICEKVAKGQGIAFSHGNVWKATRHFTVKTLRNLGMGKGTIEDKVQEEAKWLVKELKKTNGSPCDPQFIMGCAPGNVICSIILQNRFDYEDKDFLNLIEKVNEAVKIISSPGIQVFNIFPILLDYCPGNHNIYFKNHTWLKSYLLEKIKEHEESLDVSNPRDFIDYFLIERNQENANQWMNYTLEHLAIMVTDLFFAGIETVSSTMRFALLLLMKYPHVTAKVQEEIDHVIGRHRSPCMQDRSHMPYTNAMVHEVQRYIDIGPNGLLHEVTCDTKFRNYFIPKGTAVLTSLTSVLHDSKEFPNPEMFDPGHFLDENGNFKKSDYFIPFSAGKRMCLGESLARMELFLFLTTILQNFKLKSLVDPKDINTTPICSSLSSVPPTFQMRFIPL
human Aurora Kinase A - serine/threonine-protein Kinase 6 (AurA), AURKA (gene 6790), sequence (O14965 whole entry, looked up): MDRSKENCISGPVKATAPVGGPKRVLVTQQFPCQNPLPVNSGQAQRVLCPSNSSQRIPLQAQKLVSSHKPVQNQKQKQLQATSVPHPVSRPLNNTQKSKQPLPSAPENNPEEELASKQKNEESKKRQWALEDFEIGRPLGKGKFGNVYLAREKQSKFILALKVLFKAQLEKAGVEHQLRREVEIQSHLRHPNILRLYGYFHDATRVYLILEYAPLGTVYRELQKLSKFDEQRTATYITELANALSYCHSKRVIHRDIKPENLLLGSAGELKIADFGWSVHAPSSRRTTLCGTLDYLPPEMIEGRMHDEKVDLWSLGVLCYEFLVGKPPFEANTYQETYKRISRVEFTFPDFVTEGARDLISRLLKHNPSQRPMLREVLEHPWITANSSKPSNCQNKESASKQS
human AKT serine/threonine Kinase 2 (AKT2), AKT2 (gene 208), sequence (P31751 whole entry, looked up): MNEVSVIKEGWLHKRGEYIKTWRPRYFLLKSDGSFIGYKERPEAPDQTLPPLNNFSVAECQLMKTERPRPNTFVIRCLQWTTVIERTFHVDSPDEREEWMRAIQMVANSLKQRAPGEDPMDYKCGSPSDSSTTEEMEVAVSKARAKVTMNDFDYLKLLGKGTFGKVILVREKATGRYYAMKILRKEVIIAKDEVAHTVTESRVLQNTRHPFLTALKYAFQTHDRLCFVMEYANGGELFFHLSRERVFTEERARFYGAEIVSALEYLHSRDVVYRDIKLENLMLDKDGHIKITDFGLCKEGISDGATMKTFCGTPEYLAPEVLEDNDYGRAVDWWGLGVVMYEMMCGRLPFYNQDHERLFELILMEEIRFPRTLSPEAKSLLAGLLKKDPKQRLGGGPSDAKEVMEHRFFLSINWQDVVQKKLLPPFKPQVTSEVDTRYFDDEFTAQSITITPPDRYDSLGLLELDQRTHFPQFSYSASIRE

By AC50 is commonly meant the concentration at which the activity in the assay is half-maximal. `O=C(O)C(F)(F)C(F)(F)C(F)(F)C(F)(F)C(F)(F)C(F)(F)F`: the AC50 in [1] is 18.6 µM (active).

For the compound `CCC(=O)C(CC(C)N(C)C)(c1ccccc1)c1ccccc1` (centres undefined), the compound was called inactive in experiment [2].

Regarding `CC(C)(OO)c1ccccc1`, the call in experiment [3] was inactive.

As to `O=C(O)C(F)(F)C(F)(F)C(F)(F)C(F)(F)C(F)(F)C(F)(F)C(F)(F)C(F)(F)C(F)(F)C(F)(F)F`, the outcome in [4] was inactive. In addition, the AC50 was 3.6 µM (active) in experiment [5]; 1.59 µM (active) in experiment [2]; 1.51 µM (active) in [1]; 2.72 µM (active) in [6]; 13.5 µM (active) in experiment [7].

In the case of `Clc1ccc(C2(Cn3cncn3)CC(Br)CO2)c(Cl)c1` (centres undefined), the AC50 is 11 µM (active) in experiment [8]; 4.68 µM (active) in experiment [9]; 1.87 µM (active) in experiment [10]; 721 nM (active) in experiment [11]; 1.91 µM (active) in experiment [12].

For `COP(=S)(OC)Oc1cc(Cl)c(Cl)cc1Cl`, the AC50 in [6] is 11.8 µM (active).

Take `O=C1C2(Cl)C3(Cl)C4(Cl)C(Cl)(Cl)C5(Cl)C3(Cl)C1(Cl)C5(Cl)C24Cl` (centres undefined): the AC50 is 7.93 µM (active) and 5.36 µM (active) in experiment [9]; 6.55 µM (active) and 3.69 µM (active) in [11]; 3.98 µM (active) and 7.08 µM (active) and 1.19 µM (active) in experiment [12]. In addition, the outcome in [5], in [1] and in experiment [13] was inactive.

Turning to `C=CC(=O)OCCCCCC(C)C`, the call in experiment [2] was inactive.

Turning to `CCOP(=S)(OCC)Oc1nc(Cl)c(Cl)cc1Cl`, the AC50 in experiment [6] was 6.51 µM (active).

On to `CC(C)CCCCCCOC(=O)c1ccccc1C(=O)OCCCCCCC(C)C`, for which the AC50 in experiment [1] is 8.09 µM (active).

Take `Cn1sc(Cl)cc1=O`: the compound was classed as inactive in [5], in experiment [1], in experiment [14] and in [7].

In the case of `O=C(Nc1ccc2[nH]ccc2c1)c1cc2cc(F)ccc2n1Cc1cccc(F)c1`, in experiment [1], the call was inactive.

As to `CCOP(=S)(OCC)SCSP(=S)(OCC)OCC`, the result in experiment [2] was inactive. The AC50 in [6] was 6.76 µM (active).

As for `C=C(C)C(=O)[O][Sn]([CH2]CCC)([CH2]CCC)[CH2]CCC`, the AC50 in [1] was 8.77 µM (active); in [6], 10.9 µM (active). Moreover, in experiment [7], the result was inactive.

Turning to `O=[N+]([O-])c1ccc2c3c(cccc13)CC2`, in experiment [5], the AC50 is 25 µM (active).

On to `COP(=S)(OC)Oc1ccc(S(=O)(=O)N(C)C)cc1`, for which the concentration at half-maximal activity (AC50) in experiment [6] was 7.43 µM (active).

For `CCCCCCCCc1ccc(O)cc1`, the result in [5], in [15] and in [14] was inactive.
